The source of these data is PubChem BioAssay (NCI).

Test systems include NCI-H23 lung; NCI-H226 lung; NCI-H322M lung; HOP-62 NSCLC; NCI-H460 lung; HOP-92 NSCLC; NCI-H522 lung; A549/ATCC NSCLC; 786-0 renal; COLO 205 colon; DU-145 prostate; K-562 leukemia; MALME-3M melanoma; MDA-MB-231 breast; RXF 393 renal; SF-268 CNS; SF-295 CNS; SF-539 CNS; UACC-257 melanoma; M14 melanoma.
Holding throughout (experiment): NCI-60 one-dose screen, 48 h (100 = growth as untreated, 0 = no growth, -100 = all killed)
Holding throughout (conditions): 10 µM unless noted

The structures appear in SMILES notation. The panel holds about 83,000 compounds, 20% with a hit somewhere; the sample as a whole holds those more often.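 48-hour exposure, single concentration, 96-well plates; percent growth endpoint where 0 means no net growth. Active: below 10.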 A number with no mark means an inactive call. Activity calls are given as the source filed them.

With `C=C1C(=O)O[C@H]2[C@H]1CC/C(CNC(=O)/C=C/c1cc(OC)c(OC)c(OC)c1)=C\CC[C@@]1(C)O[C@@H]21`, the growth in the assay with NCI-H23 lung was -31.3% (active); in the assay on NCI-H226 lung, -61.8% (active); with NCI-H322M lung, 60%; with HOP-62 NSCLC it was 26%; in the assay with NCI-H460 lung it was 82.3%; in the assay on HOP-92 NSCLC, -36% (active). In addition, the growth with NCI-H522 lung was -93.5% (active); in the assay with A549/ATCC NSCLC, 40%; with 786-0 renal it was -68.5% (active); with COLO 205 colon, -86.5% (active); with DU-145 prostate it was 7.86% (active); in the assay with K-562 leukemia, -9.87% (active). Also, the growth with MALME-3M melanoma is -36.6% (active); in the assay on MDA-MB-231 breast, 5.65% (active); in the assay on RXF 393 renal, -88% (active); in the assay on SF-268 CNS it was 28.1%; with SF-295 CNS, 50.4%; with SF-539 CNS, -36% (active). In addition, the growth is -26.1% (active) in the assay with UACC-257 melanoma and -32.3% (active) in the assay with M14 melanoma.
As for `Cc1nn(-c2ccccc2)c(Oc2ccccc2)c1/C=N/NC(=O)Cn1c(=O)sc2ccccc21`, the growth in the assay on NCI-H23 lung was 37.4%; with NCI-H226 lung, 69.8%; in the assay with NCI-H322M lung it was 74.9%; with HOP-62 NSCLC, 57.4%; with NCI-H460 lung, 55.6%; in the assay on HOP-92 NSCLC, 50.1%. The growth in the assay with NCI-H522 lung is 40.6%; with A549/ATCC NSCLC, 37.5%; in the assay on 786-0 renal, 74.5%; with COLO 205 colon, 28.5%; with DU-145 prostate, 76.1%; with K-562 leukemia, 25.2%. The growth with MALME-3M melanoma is 52.7%; with MDA-MB-231 breast, 53.6%; in the assay with RXF 393 renal, 70.6%; in the assay on SF-268 CNS it was 55%; with SF-295 CNS, 45.3%; in the assay with SF-539 CNS, 71.4%. For the same compound, the growth in the assay on UACC-257 melanoma is 66.1%; with M14 melanoma it was 56.2%.
On to `CCOC(=O)c1c(N)sc2cc(O)ccc12`, for which the growth in the assay with NCI-H23 lung is 95.2%; in the assay with NCI-H226 lung, 110%; with NCI-H322M lung, 91.1%; in the assay with HOP-62 NSCLC, 104%; with NCI-H460 lung, 112%; with HOP-92 NSCLC, 121%. The growth is 80% with NCI-H522 lung; 99.7% in the assay with A549/ATCC NSCLC; 104% with 786-0 renal; 112% in the assay with COLO 205 colon; 89.2% in the assay on DU-145 prostate; 89.9% in the assay on K-562 leukemia. Also, the growth with MALME-3M melanoma is 118%; in the assay with MDA-MB-231 breast, 106%; with RXF 393 renal, 115%; in the assay on SF-268 CNS it was 105%; in the assay on SF-295 CNS it was 96.3%; in the assay with SF-539 CNS, 106%. Moreover, the growth is 115% in the assay with UACC-257 melanoma and 108% with M14 melanoma.
In the case of `CN1CCN(Cc2ccc(NC(=O)c3cncc(C#Cc4c(N)ncc5ccccc45)c3)cc2C(F)(F)F)CC1`, the growth in the assay on NCI-H23 lung is -59.1% (active); in the assay on NCI-H226 lung, -11.8% (active); in the assay on NCI-H322M lung it was -37% (active); in the assay on HOP-62 NSCLC it was -83.7% (active); with NCI-H460 lung, -71.5% (active); with HOP-92 NSCLC, -59.2% (active). Besides, the growth in the assay with NCI-H522 lung is -83.9% (active); in the assay on A549/ATCC NSCLC, -87.7% (active); with 786-0 renal, -80.8% (active); with COLO 205 colon it was -90.4% (active); in the assay with DU-145 prostate, -95.6% (active); in the assay with K-562 leukemia, -37% (active). The growth was -84.8% (active) in the assay on MALME-3M melanoma; -88.7% (active) with MDA-MB-231 breast; -97% (active) in the assay on RXF 393 renal; -65.1% (active) in the assay on SF-268 CNS; -59.9% (active) with SF-295 CNS; -97% (active) with SF-539 CNS. Besides, the growth with UACC-257 melanoma was -72.2% (active); in the assay with M14 melanoma it was -73.9% (active).
For `CC(=O)Oc1ccccc1C(=O)N(Cc1ccc2c(Cl)cc(Cl)c(O)c2n1)c1ccccc1`, the growth with NCI-H23 lung is 50.3%; with NCI-H226 lung, 66.4%; in the assay with NCI-H322M lung, 54.9%; with HOP-62 NSCLC, 36.6%; in the assay on NCI-H460 lung it was 29.7%; in the assay on HOP-92 NSCLC, 61.6%. The growth was 72.2% in the assay with NCI-H522 lung; 29.2% in the assay with A549/ATCC NSCLC; 59.1% in the assay with 786-0 renal; 93.7% in the assay with COLO 205 colon; 50.1% with DU-145 prostate; 22.5% in the assay on K-562 leukemia. Moreover, the growth in the assay on MALME-3M melanoma is 69.3%; in the assay with MDA-MB-231 breast it was 68.8%; in the assay on RXF 393 renal, 60.7%; with SF-268 CNS, 39.8%; with SF-295 CNS it was 33.2%; in the assay on SF-539 CNS it was 59%. Further, the growth with UACC-257 melanoma was 78.6%; with M14 melanoma it was 51%.
For `CCCCCCCCNC(=O)[C@@H](N)CSCOC(C)=O`, the growth is 87.4% in the assay with NCI-H23 lung; 104% with NCI-H226 lung; 89.8% in the assay with NCI-H322M lung; 66.7% in the assay on HOP-62 NSCLC; 72.9% in the assay on NCI-H460 lung; 122% in the assay with HOP-92 NSCLC. Further, the growth with NCI-H522 lung was 90.6%; in the assay with A549/ATCC NSCLC it was 84.3%; in the assay on 786-0 renal, 106%; in the assay with COLO 205 colon it was 109%; with DU-145 prostate, 87.6%; in the assay on K-562 leukemia, 71.8%. Also, the growth was 114% in the assay on MALME-3M melanoma; 91.9% with MDA-MB-231 breast; 124% in the assay with RXF 393 renal; -31.5% (active) with SF-268 CNS; 102% with SF-295 CNS; 79.9% with SF-539 CNS. The growth is 110% in the assay on UACC-257 melanoma and 34.2% with M14 melanoma.
`CCCN1C2CCC1/C(=C\c1ccc(OC)cc1)C(=O)/C2=C/c1ccc(OC)cc1`: the growth is 67.5% with NCI-H23 lung; 71.5% with NCI-H226 lung; 92% in the assay on NCI-H322M lung; 89.1% in the assay on HOP-62 NSCLC; 76.9% in the assay on NCI-H460 lung; 58.1% with HOP-92 NSCLC. In addition, the growth with NCI-H522 lung is 51.2%; in the assay with A549/ATCC NSCLC, 72.6%; in the assay with 786-0 renal it was 85.2%; in the assay with COLO 205 colon it was 76%; in the assay on DU-145 prostate, 90%; in the assay with K-562 leukemia, 35.6%. In addition, the growth with MALME-3M melanoma was 57.5%; in the assay on MDA-MB-231 breast, 74.9%; in the assay on RXF 393 renal, 92.4%; in the assay on SF-268 CNS, 83.9%; in the assay on SF-295 CNS, 76.7%; with SF-539 CNS it was 105%. The growth is 44.4% in the assay with UACC-257 melanoma and 62.1% in the assay with M14 melanoma.
For the compound `COc1ccc(C(c2cc(OC)c(OC)c(OC)c2)n2cncn2)cc1O` (stereo not given), the growth is 39.9% in the assay with NCI-H23 lung; 73.4% with NCI-H226 lung; 51.5% in the assay on NCI-H322M lung; 32.2% with HOP-62 NSCLC; 9.82% (active) with NCI-H460 lung; 43.9% with HOP-92 NSCLC. Besides, the growth in the assay with NCI-H522 lung was 12.8%; with A549/ATCC NSCLC it was 18.6%; in the assay with 786-0 renal it was 28.1%; in the assay on COLO 205 colon, -1.65% (active); with DU-145 prostate it was 19.6%; in the assay with K-562 leukemia, 8.34% (active). Further, the growth is 70.2% with MALME-3M melanoma; 43.1% with MDA-MB-231 breast; -13.8% (active) in the assay on RXF 393 renal; 48.8% in the assay on SF-268 CNS; 2.56% (active) in the assay on SF-295 CNS; 9.34% (active) in the assay on SF-539 CNS. For the same compound, the growth was 44.4% in the assay on UACC-257 melanoma and -1.61% (active) with M14 melanoma.
